Laboratory results from the supplement of paper PMC12494721.
Counter-ions that a name gives are not always drawn.

Legend:
Details in all cases: incubation time: 27 h, anaerobic, 37 °C;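 for the amine columns active = adjusted P below 0.05 in both replicates with a change the same way and a mean fold change under 0.8 or over 1.25; inactive = the rest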
[1] = tested on: Clostridium sporogenes DSM 1664; assay: growth (OD595) fold change vs plate DMSO controls (fold change (ratio)); higher = more growth
In short: (§1)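 After 27 h at 37 °C under anaerobic conditions, 96-well cultures in mGAM were shaken and read at 595 nm. The readings were blank-subtracted, corrected for compound background using 20 µM compound solutions in water, and converted to OD with a calibration factor of 5. Growth is defined as the fold change over the median of DMSO controls on each plate. Fold changes above 1.5 were set to NA, and each value is the mean of 2 biological replicates.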

[2] = tested on: Escherichia coli IAI1; assay: as above
In short: as §1

[3] = tested on: Klebsiella aerogenes DSM 30053; assay: as above
In short: as §1

[4] = tested on: Ruminococcus gnavus DSM 108212; assay: as above
In short: as §1

[5] = tested on: Klebsiella aerogenes DSM 30053; assay: fold change of Histamine concentration vs plate DMSO controls (fold change (ratio)); higher = more amine produced, active = hit call of the paper (significant change in both replicates, either direction)
In short: (§2)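 Anaerobic mGAM cultures of four gut bacterial strains were grown at 37 °C for 27 h in 80 µL wells, starting at OD 0.1 before 1:1 dilution. Compounds were at 20 µM final (sweeteners 50 µM). Whole cultures were extracted with cold acetonitrile/methanol containing 0.1% formic acid and centrifuged. Amines were quantified by LC–triple-quadrupole MS (dynamic MRM) against external calibration curves and drift-corrected within batch. Each value is the fold change versus plate DMSO controls, averaged over 2 biological replicates.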

[6] = tested on: Clostridium sporogenes DSM 1664; assay: fold change of Tryptamine concentration vs plate DMSO controls (fold change (ratio)); higher = more amine produced, active = hit call of the paper (significant change in both replicates, either direction)
In short: as §2

[7] = tested on: Ruminococcus gnavus DSM 108212; assay: as above
In short: as §2

[8] = tested on: Escherichia coli IAI1; assay: fold change of Putrescine concentration vs plate DMSO controls (fold change (ratio)); higher = more amine produced, active = hit call of the paper (significant change in both replicates, either direction)
In short: as §2

[9] = tested on: Klebsiella aerogenes DSM 30053; assay: as above
In short: as §2

[10] = tested on: Escherichia coli IAI1; assay: fold change of Cadaverine concentration vs plate DMSO controls (fold change (ratio)); higher = more amine produced, active = hit call of the paper (significant change in both replicates, either direction)
In short: as §2

[11] = tested on: Klebsiella aerogenes DSM 30053; assay: as above
In short: as §2

[12] = tested on: Ruminococcus gnavus DSM 108212; assay: fold change of 2-Phenylethylamine concentration vs plate DMSO controls (fold change (ratio)); higher = more amine produced, active = hit call of the paper (significant change in both replicates, either direction)
In short: as §2

| SMILES | growth [1] | growth [2] | growth [3] | growth [4] | fold change of Histamine concentration [5] | fold change of Tryptamine concentration [6] | fold change of Tryptamine concentration [7] | fold change of Putrescine concentration [8] | fold change of Putrescine concentration [9] | fold change of Cadaverine concentration [10] | fold change of Cadaverine concentration [11] | fold change of 2-Phenylethylamine concentration [12] |
| --- | --- | --- | --- | --- | --- | --- | --- | --- | --- | --- | --- | --- |
| CN1CCN(c2c(F)cc3c(=O)c(C(=O)O)cn4c3c2SCC4)CC1 [Rufloxacin] (20 µM) | 0.0133 | 0.0641 | 0.299 | 0.953 | 0.201 (active) | 0.0518 (active) | 0.901 (inactive) | 0.875 (inactive) | 1.18 (inactive) | 0.26 (active) | 0.997 (inactive) | 0.952 (inactive) |
| Oc1ccccc1O [Catechol] (20 µM) | 1.11 | 1.01 | 0.966 | 0.98 | 1 (inactive) | 0.972 (inactive) | 0.979 (inactive) | 1.02 (inactive) | 1.01 (inactive) | 1.16 (inactive) | 0.978 (inactive) | 0.971 (inactive) |
| CC(COc1ccccc1)N(CCCl)Cc1ccccc1 (stereo not given) [Phenoxybenzamine hydrochloride] (20 µM) | 0.887 | 1.03 | 1.01 | 1.02 | 1.02 (inactive) | 1 (inactive) | 1.01 (inactive) | 1.02 (inactive) | 1.02 (inactive) | 0.963 (inactive) | 0.985 (inactive) | 1.05 (inactive) |
| CCC(=O)O[C@]1(C(=O)CCl)[C@@H](C)C[C@H]2[C@@H]3CCC4=CC(=O)C=C[C@]4(C)[C@@]3(F)[C@@H](O)C[C@@]21C [Clobetasol propionate] (20 µM) | 1.36 | 1.06 | 1.06 | 0.908 | 0.98 (inactive) | 1.02 (inactive) | 0.96 (inactive) | 0.988 (inactive) | 1.02 (inactive) | 1.01 (inactive) | 0.999 (inactive) | 0.936 (inactive) |
| O=C(O)c1ccccc1OP(=O)(O)O [Fosfosal] (20 µM) | 0.91 | 1.01 | 1.01 | 1.17 | 0.997 (inactive) | 1.05 (inactive) | 1.03 (inactive) | 0.942 (inactive) | 1 (inactive) | 0.995 (inactive) | 0.995 (inactive) | 1.04 (inactive) |
| O=C(O)Cc1ccccc1Oc1ccc(Cl)cc1Cl [Fenclofenac] (20 µM) | 0.896 | 1.02 | 0.998 | 1 | 1.01 (inactive) | 0.984 (inactive) | 1.02 (inactive) | 1.02 (inactive) | 1.01 (inactive) | 0.999 (inactive) | 1.01 (inactive) | 1.07 (inactive) |
| OC[C@H]1O[C@H](O[C@H]2[C@H](O)[C@@H](O)[C@H](O)O[C@@H]2CO)[C@H](O)[C@@H](O)[C@@H]1O [Maltose] (50 µM) | 1 | 1.03 | 1.03 | 1 | 0.966 (inactive) | 0.991 (inactive) | 0.984 (inactive) | 1.02 (inactive) | 0.996 (inactive) | 1.06 (inactive) | 0.999 (inactive) | 1.01 (inactive) |
| C[C@]12CC[C@@H]3c4ccc(O)cc4CC[C@H]3[C@@H]1CCC2=O [Estrone] (20 µM) | 1.03 | 1.02 | 1.03 | 1.01 | 1.07 (inactive) | 1.06 (inactive) | 0.894 (inactive) | 1.04 (inactive) | 1.02 (inactive) | 1.02 (inactive) | 1.01 (inactive) | 0.884 (inactive) |
| O=C(OCC(O)CO)c1ccccc1Nc1ccnc2cc(Cl)ccc12 (stereo not given) [Glafenine hydrochloride] (20 µM) | 1.08 | 0.957 | 0.977 | 0.831 | 1.01 (inactive) | 0.965 (inactive) | 1.03 (inactive) | 0.998 (inactive) | 0.999 (inactive) | 0.998 (inactive) | 1.01 (inactive) | 1.04 (inactive) |
| Cc1cnc(C(=O)O)c[n+]1[O-] [Acipimox] (20 µM) | 1.05 | 0.996 | 1.27 | 0.959 | 0.874 (inactive) | 0.952 (inactive) | 1 (inactive) | 1.01 (inactive) | 0.998 (inactive) | 1.03 (inactive) | 1.03 (inactive) | 1.03 (inactive) |
| NC(=O)N/N=C/c1ccc([N+](=O)[O-])o1 [Nitrofural] (20 µM) | 1.07 | 1 | 0.973 | 0.979 | 0.768 (inactive) | 0.906 (inactive) | 0.792 (active) | 0.6 (active) | 0.947 (inactive) | 1.22 (inactive) | 1.01 (inactive) | 0.836 (inactive) |
| Cc1cc2c(cc1S(N)(=O)=O)S(=O)(=O)CCC2 [Meticrane] (20 µM) | 0.974 | 1.03 | 1.02 | 1.24 | 1.05 (inactive) | 1.01 (inactive) | 0.986 (inactive) | 0.983 (inactive) | 1.01 (inactive) | 1.02 (inactive) | 0.986 (inactive) | 1 (inactive) |
| CN(C)CCn1nnnc1SCC1=C(C(=O)O)N2C(=O)[C@@H](NC(=O)Cc3csc(N)n3)[C@H]2SC1 [Cefotiam hydrochloride] (20 µM) | 0 | 0.00521 | 1.05 | 0.248 | 1.27 (inactive) | 0.0154 (active) | 0.0411 (active) | 0.121 (active) | 1.08 (inactive) | 0.522 (active) | 1.14 (inactive) | 0.0464 (active) |
| Cc1cc(=O)n(-c2ccccc2)n1C [Antipyrine] (20 µM) | 1.04 | 0.959 | 1.03 | 0.869 | 0.98 (inactive) | 1.03 (inactive) | 1.01 (inactive) | 0.999 (inactive) | 1 (inactive) | 1.01 (inactive) | 0.999 (inactive) | 1.02 (inactive) |
| Oc1c(Cl)cc(Cl)cc1Sc1cc(Cl)cc(Cl)c1O [Bithionol] (20 µM) | 0 | 0.881 | 1.01 | 0.0806 | 1.05 (inactive) | 0.0165 (active) | 0.101 (active) | 1.26 (active) | 1.02 (inactive) | 1.51 (active) | 1.01 (inactive) | 0.0838 (active) |
| N[C@@H](Cc1cc(I)c(Oc2cc(I)c(O)c(I)c2)c(I)c1)C(=O)O [(L) Thyroxine] (20 µM) | 1.27 | 0.975 | 1.01 | 0.958 | 1.05 (inactive) | 1.27 (inactive) | 0.99 (inactive) | 1.01 (inactive) | 1 (inactive) | 1 (inactive) | 1.01 (inactive) | 1.03 (inactive) |
| CC(C)NNC(=O)c1ccncc1 [Iproniazide phosphate] (20 µM) | 1.05 | 1.13 | 1.09 | 1.06 | 0.977 (inactive) | 1.06 (inactive) | 1 (inactive) | 1.13 (inactive) | 1.01 (inactive) | 0.987 (inactive) | 1 (inactive) | 0.994 (inactive) |
| NCCc1cc[nH]n1 [Betazole hydrochloride] (20 µM) | 1.01 | 0.989 | 1.03 | 1.02 | 0.96 (inactive) | 1 (inactive) | 1.04 (inactive) | 0.987 (inactive) | 1.02 (inactive) | 1 (inactive) | 1 (inactive) | 1.02 (inactive) |
| CN(CCCCCCCCCCN(C)C(=O)Oc1cccc([N+](C)(C)C)c1)C(=O)Oc1cccc([N+](C)(C)C)c1 [Demecarium bromide] (20 µM) | 0.744 | 0.974 | 1.04 | 0.614 | 0.986 (inactive) | 0.871 (inactive) | 1.06 (inactive) | 0.987 (inactive) | 1.01 (inactive) | 1.03 (inactive) | 1.01 (inactive) | 1.06 (inactive) |
| C[C@]12C=CC(=O)C=C1CC[C@H]1[C@@H]3C[C@@H](O)[C@](O)(C(=O)CO)[C@@]3(C)C[C@H](O)[C@@]12F [Triamcinolone] (20 µM) | 1.01 | 0.986 | 1.02 | 0.944 | 0.954 (inactive) | 0.918 (inactive) | 1.02 (inactive) | 0.976 (inactive) | 1.02 (inactive) | 0.994 (inactive) | 0.992 (inactive) | 1.07 (inactive) |
| CC(=O)CC(c1ccccc1)c1c(O)c2ccccc2oc1=O (stereo not given) [Warfarin] (20 µM) | 1.08 | 1.21 | 0.97 | 1.12 | 1 (inactive) | 1.05 (inactive) | 0.84 (inactive) | 1.22 (inactive) | 0.989 (inactive) | 0.958 (inactive) | 0.984 (inactive) | 0.758 (inactive) |
| O=C(CO)[C@@H](O)[C@H](O)[C@@H](CO)O[C@H]1O[C@H](CO)[C@@H](O)[C@H](O)[C@H]1O [Leucrose] (50 µM) | 0.936 | 0.999 | 1.01 | 0.99 | 1.02 (inactive) | 1.03 (inactive) | 0.993 (inactive) | 1.05 (inactive) | 1 (inactive) | 1.02 (inactive) | 0.992 (inactive) | 0.968 (inactive) |
| O=c1[nH]c(=O)n([C@H]2C[C@H](O)[C@@H](CO)O2)cc1/C=C/Br [Brivudine] (20 µM) | 1.08 | 1.06 | 1.02 | 1.06 | 0.978 (inactive) | 1.03 (inactive) | 1.04 (inactive) | 0.968 (inactive) | 1 (inactive) | 0.982 (inactive) | 1 (inactive) | 1.08 (inactive) |
| CC(C)C(=O)OCC(=O)[C@@]12O[C@H](C3CCCCC3)O[C@@H]1C[C@H]1[C@@H]3CCC4=CC(=O)C=C[C@]4(C)[C@H]3[C@@H](O)C[C@@]12C [Ciclesonide] (20 µM) | 1.08 | 1.12 | 1.01 | 1.17 | 1.02 (inactive) | 0.953 (inactive) | 0.966 (inactive) | 1.11 (inactive) | 0.999 (inactive) | 0.979 (inactive) | 0.99 (inactive) | 0.956 (inactive) |
| NC[C@@H]1O[C@@H](O[C@H]2[C@H](O)[C@@H](O[C@H]3O[C@H](CO)[C@@H](O)[C@H](N)[C@H]3O)[C@H](N)C[C@@H]2N)[C@@H](O)[C@H](O)[C@H]1O [Kanamycin A sulfate] (20 µM) | 1.05 | 1.02 | 1.02 | 1.09 | 0.907 (inactive) | 1.06 (inactive) | 1.01 (inactive) | 1.02 (inactive) | 0.977 (inactive) | 0.97 (inactive) | 1.02 (inactive) | 1.03 (inactive) |
